Screening results as filed in PubChem BioAssay.
EphB4 antag: EphB4-ephrin-B2 interaction antagonists, primary screen, biochemical, TNYL-RAW peptide probe, fluorescence polarization | Ephrin type-B receptor 4 (Homo sapiens), P54760 | EphB4 LBD / TNYL-RAW-Alexa532 peptide | inhibition, % at 7 µM | hit rate 0.15% among 97,000;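 active = inhibition above the screen-wide mean inhibition plus 3 SD, cut at about 15% in these data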;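 note: 0% = DMSO wells and 100% = excess unlabeled TNYL-RAW peptide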
CYP2C9 inh: blockers of cytochrome P450 2C9 activity – biochemical, luminescence, ADME assay, primary screen; CYP2C9 Supersomes, luciferin-H conversion; inhibition, % at 5 µM; AID 777, 2007; hit rate 20% among 96,000;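 active = blocking of liver enzyme CYP2C9 beyond about 50% at 5 µM, limit read from the data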
Target sequence (P11712 whole entry, looked up): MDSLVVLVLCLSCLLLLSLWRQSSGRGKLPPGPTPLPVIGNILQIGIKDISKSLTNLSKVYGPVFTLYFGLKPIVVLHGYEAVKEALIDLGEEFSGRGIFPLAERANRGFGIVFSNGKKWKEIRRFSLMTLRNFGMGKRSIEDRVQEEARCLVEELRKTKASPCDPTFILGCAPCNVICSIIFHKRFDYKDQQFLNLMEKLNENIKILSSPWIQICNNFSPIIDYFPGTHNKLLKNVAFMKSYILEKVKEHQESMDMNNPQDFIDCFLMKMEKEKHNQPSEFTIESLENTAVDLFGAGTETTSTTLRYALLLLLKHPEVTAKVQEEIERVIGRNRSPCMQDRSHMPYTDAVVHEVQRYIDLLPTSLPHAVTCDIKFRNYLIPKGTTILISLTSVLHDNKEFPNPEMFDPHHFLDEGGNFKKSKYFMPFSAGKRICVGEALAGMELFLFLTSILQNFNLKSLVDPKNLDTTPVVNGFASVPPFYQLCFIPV
CYP2C9 activ: human CYP2C9 activators, primary screen, biochemical, luminescence; hit rate 1.4% among 96,000; activation factor at 5 µM; AID 1024, 2008; recombinant CYP2C9, luciferin-H conversion; hits give high values; factor 1 = untreated enzyme, 0 = blocked;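 active = activation factor of 2 or more for CYP2C9 at a 5 µM dose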;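 note: 0 = sulfaphenazole-blocked wells and 1 = vehicle-only wells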
CYP2C19 inh: blockers of cytochrome P450 2C19 activity – biochemical, luminescence, ADME assay, primary screen. inhibition, % at 5 µM. hit rate 21% among 96,000. CYP2C19 Supersomes, luciferin-H EGE luminescence, 30 min. AID 778, 2007;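 active = CYP2C19 inhibition above a set limit at 5 µM in the primary screen, cut at about 50% in these data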;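 note: plate controls were negative control wells for no effect and 2.5 mM tranylcypromine positive control for full effect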
CYP2C19 act: human CYP2C19 activators, primary screen, biochemical, luminescence; recombinant CYP2C19, luciferin-H EGE luminescence; hits give high values; 0 = fully inhibited enzyme, 1 = untreated enzyme; AID 1025, 2008; 96,000 tested, under 10 active; Cytochrome P450 2C19 (Homo sapiens), P33261; activation factor at 5 µM;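 active = activation factor of at least 2 at 5 µM in the primary screen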;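 note: 0 = wells with 2.5 mM tranylcypromine and 1 = vehicle-only wells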
* marks the source's active call; other numbers are inactive results; . = not tested or not shown. This is a sample that favours compounds with a hit; in the whole collection about 27% have one here.

SMILES	EphB4 antag	CYP2C9 inh	CYP2C9 activ	CYP2C19 inh	CYP2C19 act
Clc1ccccc1OCCN1CCCCC1	3.0	2.6	1	44.2	0.6
Cc1cccc(NC(=O)CSc2nnc(-c3ccncc3)n2C)c1	-3.6	52.1*	0.5	79.9*	0.2
CCSc1ncc(/C=N/Nc2ccccc2)n1C	-1.4	51.9*	0.5	43.5	0.6
COc1ccc(-c2noc(CCCc3ccccc3)n2)cc1OC	-8.4	61.2*	0.4	79.6*	0.2
COc1ccccc1NC(=O)CSc1nnc(C)n1CCc1ccccc1	-8.8	52.9*	0.5	41.0	0.6
Cc1nc2cc(C(F)(F)F)ccc2n1C1CCN(CC(=O)N2CCOCC2)CC1	0.1	-0.5	1	0.2	1
c1ccc(-c2nnc(CSc3nnc(-c4cccs4)o3)o2)cc1	6.8	.	.	.	.
CCOc1ccc(N(CC(=O)NCc2ccccc2)S(=O)(=O)c2c(C)noc2C)cc1	1.2	46.2	0.5	91.2*	0.1
CSC1=C(C#N)C(c2ccc(Cl)cc2)C2=C(CC(C)(C)CC2=O)N1 (stereo not drawn)	.	65.4*	0.3	23.6	0.8
O=C(N/C=N/O)C1=NOC(CNc2ncc(C(F)(F)F)cc2Cl)C1 (stereo not drawn)	3.2	5.2	0.9	77.3*	0.2
Cc1ccc(C)c(S(=O)(=O)NCc2ccncc2)c1	1.4	29.5	0.7	83.0*	0.2
CCCCN(CCCC)C(=S)N/N=C/c1c(C)[nH]n(-c2ccccc2)c1=O	2.2	41.7	0.6	20.0	0.8
c1ccc(Cn2ncc3c(N4CCCCC4)ncnc32)cc1	.	30.3	0.7	67.4*	0.3
Cc1noc(C)c1COC(=O)C1(c2cccc(F)c2)CCCC1	.	55.8*	0.4	36.9	0.6
CC1(C)Cc2c(sc3nc(SCC(=O)N4CCOCC4)nc(N)c23)CO1	.	-6.5	1.1	3.2	1
O=C1c2ccccc2C(Nc2ccc(Cl)cn2)N1c1ccccn1 (stereo not drawn)	-4.5	.	.	.	.
O=C(Nc1ccc(NC(=O)C2CC2)nc1)c1ccccn1	-5.2	-15.7	1.2	13.1	0.9
CC(=Nc1ccccc1)c1sc2ccccc2c1O	3.0	32.7	0.7	39.3	0.6
CCOc1ccc(NC(=O)Cn2nnc(-c3ccccc3NC(=O)CC)n2)cc1	-1.5	88.7*	0.1	100.4*	0
NNC(=O)CN1C(c2cccc(Cl)c2)=Nc2ccc(Br)cc2C1c1ccccc1 (stereo not drawn)	-1.1	46.9	0.5	15.0	0.8
CCCC(=O)N(c1ccc2oc(=O)sc2c1)S(=O)(=O)c1cccs1	0.8	70.9*	0.3	99.2*	0
COC(=O)C1(CO)NC(c2cccs2)C2C(=O)N(c3ccccc3)C(=O)C21 (stereo not drawn)	-11.3	5.8	0.9	-5.1	1.1
Cc1cccc(NC(=O)c2cc3c(n(-c4ccccc4)c2=O)CCCC3=O)n1	6.4	50.3*	0.5	18.9	0.8
Cc1cc(NC(=O)c2cc3n(n2)C(C(F)(F)F)CC(c2ccco2)N3)n(-c2ccccc2)n1 (stereo not drawn)	-1.0	49.5	0.5	33.5	0.7
Cc1ccc(C(=O)NNC(=S)NC(=O)c2ccc(Cl)cc2)cc1	3.2	87.4*	0.1	-0.1	1
SMILES	EphB4 antag	CYP2C9 inh	CYP2C9 activ	CYP2C19 inh	CYP2C19 act
O=C(CCCCCCN1C(=O)c2ccccc2C1=O)Nc1nccs1	-0.9	.	.	.	.
C=CCN1CC(c2nc3ccccc3n2Cc2ccccc2)CC1=O (stereo not drawn)	.	1.9	1	3.8	1
Cc1occc1C(=O)N1CCN(c2ncccn2)CC1	5.4	10.2	0.9	11.5	0.9
O=c1[nH]c(CSc2nnc(COc3ccccc3)n2-c2ccccc2)nc2ccccc12	-4.4	89.9*	0.1	85.1*	0.1
O=C(CCCN1C(=O)c2ccccc2C1=O)N1CCC(c2ccccc2)C1 (stereo not drawn)	2.6	66.9*	0.3	79.2*	0.2
CCOC(=O)c1nc(N2CCN(C(=O)OCC)CC2)c2c3c(sc2n1)CCCC3	-5.3	60.5*	0.4	61.5*	0.4
Cc1c(C(=O)NCc2cccnc2)oc2ccc(S(=O)(=O)N3CCCCCC3)cc12	.	50.6*	0.5	21.1	0.8
Cc1ccc(C(O)CN2C3=NCCCN3c3ccccc32)cc1 (stereo not drawn)	3.7	.	.	.	.
COc1cccc(NC(=O)N2CCN(c3cccc(C)c3)C(C)C2)c1 (stereo not drawn)	-1.2	-16.3	1.2	58.7*	0.4
CC(C)(C)N(NC(=O)Nc1ccccc1)C(=O)c1ccccc1Cl	-3.2	12.9	0.9	10.9	0.9
COc1ccc(NC(=O)C2CC(=O)OC23CCCCC3)cc1 (stereo not drawn)	-3.0	.	.	.	.
Cc1nnsc1SCCNC(=O)c1ccc(F)cc1	-5.1	22.1	0.8	80.5*	0.2
CCOc1cc(/C=N/NC(=O)COc2ccc(Cl)cc2)ccc1OS(=O)(=O)c1ccccc1	6.7	36.9	0.6	81.7*	0.2
Cc1onc(-c2ccccc2Cl)c1C(=O)Nc1nnc(Cc2ccc(Cl)cc2)s1	1.7	87.9*	0.1	9.5	0.9
Cc1ccc(CN(C)C(=O)C2CCCN2C(=O)c2cccs2)o1 (stereo not drawn)	-0.2	14.0	0.9	57.4*	0.4
Cc1cc(C)n2nc(C(=O)Nc3ccccc3N3CCOCC3)nc2n1	.	26.3	0.7	12.9	0.9
CN1CCN(S(=O)(=O)c2ccc(NC(=S)NC(=O)c3ccccc3)cc2)CC1	3.2	-21.8	1.2	45.4	0.5
COc1ccc(N2C(=O)CC(Nc3ccc(C)cc3)C2=O)cc1 (stereo not drawn)	2.5	74.4*	0.3	13.8	0.9
Nc1ncnc2nc(SCC(=O)N3CCN(c4ccccc4)CC3)[nH]c12	11.5	16.2	0.8	22.1	0.8
CC(=O)c1c(C)n(-c2ccccc2)c2ccc(OCC(O)CN3CCOCC3)cc12 (stereo not drawn)	1.1	67.8*	0.3	77.4*	0.2
COc1ccc(S(=O)(=O)N2CCSC2c2ccc(N)cc2)cc1 (stereo not drawn)	-5.4	36.3	0.6	97.0*	0
Cc1ccc(S(=O)(=O)N2CN(Cc3ccco3)c3nc4ccccc4nc32)cc1C	2.4	83.5*	0.2	67.9*	0.3
Cn1c(Cc2ccccc2)nnc1SCC(=O)Nc1ccc2c(c1)OCO2	4.5	54.8*	0.5	86.9*	0.1
